Test results reported in the supplement of paper PMC6897291.
Structures can show the parent of a compound that is named as a salt.

Assays:
RIVA [1] = test: growth inhibition by drug plus 177Lu-lilotomab satetraxetan (1 - RLU/untreated control) (fraction); higher = stronger inhibition; conditions: 177Lu-lilotomab satetraxetan 0.5 ug/ml
Outline: (§1)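 With or without 18 h pretreatment by a radiolabelled anti-CD37 antibody conjugate (~600 MBq/mg; 0.5 µg/ml RIVA, 1 µg/ml U-2932), RIVA and U-2932 cells were washed and plated at 3,000 cells/well. Pre-printed compound doses were 10/100 nM for RIVA and 10/1,000 nM for U-2932. Growth inhibition uses RealTime-Glo RLU relative to the untreated no-drug wells. The calculation is 1 − RLU/mean of 48 such wells per plate, with reads daily from day 3 after 1 h at 37°C.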

U-2932 [2] = test: growth inhibition by drug alone (1 - RLU/untreated control) (fraction); higher = stronger inhibition; conditions: 177Lu-lilotomab satetraxetan 0 ug/ml
Outline: as §1

RIVA [3] = test: as above; conditions: 177Lu-lilotomab satetraxetan 0 ug/ml
Outline: as §1

U-2932 [4] = test: growth inhibition by drug plus 177Lu-lilotomab satetraxetan (1 - RLU/untreated control) (fraction); higher = stronger inhibition; conditions: 177Lu-lilotomab satetraxetan 1 ug/ml
Outline: as §1

Structure (SMILES)	growth inhibition by drug plus 177Lu-lilotomab satetraxetan (RIVA [1]; 100 nM, time (day): 5)	growth inhibition by drug plus 177Lu-lilotomab satetraxetan (RIVA [1]; 100 nM, time (day): 6)	growth inhibition by drug alone (U-2932 [2]; 10 nM, time (day): 3)	growth inhibition by drug alone (U-2932 [2]; 10 nM, time (day): 4)	growth inhibition by drug alone (U-2932 [2]; 10 nM, time (day): 5)	growth inhibition by drug alone (U-2932 [2]; 10 nM, time (day): 6)	growth inhibition by drug alone (U-2932 [2]; 1000 nM, time (day): 3)	growth inhibition by drug alone (U-2932 [2]; 1000 nM, time (day): 4)	growth inhibition by drug alone (U-2932 [2]; 1000 nM, time (day): 5)	growth inhibition by drug alone (U-2932 [2]; 1000 nM, time (day): 6)	growth inhibition by drug alone (RIVA [3]; 10 nM, time (day): 3)	growth inhibition by drug alone (RIVA [3]; 10 nM, time (day): 4)	growth inhibition by drug alone (RIVA [3]; 10 nM, time (day): 5)	growth inhibition by drug alone (RIVA [3]; 10 nM, time (day): 6)	growth inhibition by drug alone (RIVA [3]; 100 nM, time (day): 3)	growth inhibition by drug alone (RIVA [3]; 100 nM, time (day): 4)	growth inhibition by drug alone (RIVA [3]; 100 nM, time (day): 5)	growth inhibition by drug alone (RIVA [3]; 100 nM, time (day): 6)	growth inhibition by drug plus 177Lu-lilotomab satetraxetan (U-2932 [4]; 10 nM, time (day): 3)	growth inhibition by drug plus 177Lu-lilotomab satetraxetan (U-2932 [4]; 10 nM, time (day): 4)	growth inhibition by drug plus 177Lu-lilotomab satetraxetan (U-2932 [4]; 10 nM, time (day): 5)	growth inhibition by drug plus 177Lu-lilotomab satetraxetan (U-2932 [4]; 10 nM, time (day): 6)	growth inhibition by drug plus 177Lu-lilotomab satetraxetan (U-2932 [4]; 1000 nM, time (day): 3)	growth inhibition by drug plus 177Lu-lilotomab satetraxetan (U-2932 [4]; 1000 nM, time (day): 4)	growth inhibition by drug plus 177Lu-lilotomab satetraxetan (U-2932 [4]; 1000 nM, time (day): 5)	growth inhibition by drug plus 177Lu-lilotomab satetraxetan (U-2932 [4]; 1000 nM, time (day): 6)	growth inhibition by drug plus 177Lu-lilotomab satetraxetan (RIVA [1]; 10 nM, time (day): 3)	growth inhibition by drug plus 177Lu-lilotomab satetraxetan (RIVA [1]; 10 nM, time (day): 4)	growth inhibition by drug plus 177Lu-lilotomab satetraxetan (RIVA [1]; 10 nM, time (day): 5)	growth inhibition by drug plus 177Lu-lilotomab satetraxetan (RIVA [1]; 10 nM, time (day): 6)	growth inhibition by drug plus 177Lu-lilotomab satetraxetan (RIVA [1]; 100 nM, time (day): 3)	growth inhibition by drug plus 177Lu-lilotomab satetraxetan (RIVA [1]; 100 nM, time (day): 4)
Cc1nc(-c2ccc(OCC(C)C)c(C#N)c2)sc1C(=O)O [Febuxostat (Uloric)]	0.463	0.45																														
Fc1cc(-c2cccc3ncc(-c4cnn(C5CCNCC5)c4)nc23)cc(F)c1CN1CCOCC1	0.6	0.592	0.107	0.069	-0.083	-0.0936	0.0551	0.07	0.0444	-0.14	0.0385	0.00291	-0.0745	-0.286	-0.358	-0.305	-0.287	-0.341	0.0469	0.0958	0.15	0.179	0.041	0.106	0.135	0.237	0.548	0.579	0.59	0.593	0.571	0.589
CS(=O)(=O)N1CCc2c(-c3cnc(N)nc3)nc(N3CCOCC3)nc21	0.439	0.428	0.149	0.108	-0.0352	-0.0152	0.351	0.362	0.336	0.366	0.14	0.0286	-0.0356	-0.278	0.291	0.165	0.108	0.0361	0.0821	0.0867	0.0957	0.135	0.216	0.214	0.223	0.326	0.395	0.499	0.537	0.543	0.451	0.434
C[N+](C)([O-])CCNc1ccc(NCC[N+](C)(C)[O-])c2c1C(=O)c1c(O)ccc(O)c1C2=O [Banoxantrone dihydrochloride]	0.571	0.588	-0.0281	-0.0255	-0.149	-0.168	-0.0598	-0.0493	-0.082	-0.106	-0.171	-0.248	-0.397	-0.545	-0.338	-0.41	-0.557	-0.705	-0.00903	0.0168	0.0134	-0.00428	0.0744	0.142	0.219	0.381	0.391	0.472	0.484	0.498	0.446	0.551
CN1CCN(c2ccc3nc(-c4c(N)c5c(F)cccc5[nH]c4=O)[nH]c3c2)CC1 [Dovitinib (TKI-258)]	0.413	0.411	0.12	0.0504	-0.004	-0.0165	0.0669	-0.0112	-0.0673	-0.128	0.0921	0.0422	-0.0205	-0.168	-0.156	-0.0867	-0.188	-0.316	0.0639	0.0792	0.118	0.243	0.0496	0.031	0.0265	0.126	0.421	0.501	0.522	0.53	0.358	0.399
CC(=O)Nc1cccc(-n2c(=O)n(C3CC3)c(=O)c3c(Nc4ccc(I)cc4F)n(C)c(=O)c(C)c32)c1	0.455	0.407	0.103	0.0992	0.0497	0.109	0.311	0.328	0.215	0.243	0.0319	0.00936	-0.0739	-0.235	0.213	0.171	0.0872	-0.0469	0.124	0.133	0.11	0.234	0.319	0.326	0.258	0.328	0.463	0.488	0.477	0.465	0.507	0.487
C[C@H](NC(=O)Cc1cc(F)cc(F)c1)C(=O)N[C@H](C(=O)OC(C)(C)C)c1ccccc1	0.437	0.445	-0.0234	-0.0325	-0.047	-0.000319	-0.0711	-0.073	-0.0673	-0.0373	-0.112	-0.175	-0.192	-0.264	-0.299	-0.293	-0.297	-0.351	-0.0297	0.0223	0.0667	0.147	-0.025	0.0181	0.0285	0.158	0.498	0.535	0.549	0.545	0.341	0.426
C=CCc1cccc(/C=N/NC(=O)CN2CCN(Cc3ccccc3)CC2)c1O	0.488	0.509	0.126	0.104	0.0863	0.00412	0.161	0.136	0.0263	-0.0573	-0.0454	0.0184	-0.0886	-0.379	-0.195	-0.0942	-0.0824	-0.181	0.0573	0.108	0.173	0.215	0.15	0.163	0.17	0.249	0.608	0.648	0.666	0.668	0.392	0.492
Cc1nnc(C(C)C)n1C1C[C@H]2CC[C@@H](C1)N2CC[C@H](NC(=O)C1CCC(F)(F)CC1)c1ccccc1 (stereo in doubt) [Maraviroc]	0.587	0.584	0.125	0.118	0.0854	-0.0157	0.0827	0.0764	-0.0104	-0.122	0.071	0.0921	0.049	-0.0807	0.1	0.0864	0.0269	-0.0532	0.128	0.146	0.143	0.239	0.0251	0.112	0.105	0.201	0.542	0.609	0.618	0.645	0.545	0.593
Cc1cc(O)c2c(c1)C(=O)c1cccc(O)c1C2=O [Chrysophanic acid (Chrysophanol)]	0.559	0.574	-0.0586	-0.0671	-0.0488	0.0657	-0.0803	-0.0522	-0.0654	0.0406	-0.266	-0.269	-0.305	-0.322	-0.0635	-0.135	-0.0963	-0.115	-0.0546	-0.0035	0.0467	0.1	-0.0941	-0.0464	-0.00693	0.13	0.425	0.48	0.511	0.511	0.489	0.543
CC(C)c1onc(-c2c(Cl)cccc2Cl)c1COc1ccc(/C=C/c2cccc(C(=O)O)c2)c(Cl)c1	0.554	0.538	0.0964	0.0881	0.0536	0.0511	-0.008	0.0242	-0.0241	-0.208	0.157	0.0681	0.0301	-0.185	0.0922	0.0619	0.0293	-0.0245	0.0329	0.0686	0.0726	0.0791	-0.0283	0.0526	0.0247	0.0113	0.473	0.542	0.562	0.583	0.522	0.552
CN1CCN(CCOc2cc(OC3CCOCC3)c3c(Nc4c(Cl)ccc5c4OCO5)ncnc3c2)CC1 [Saracatinib (AZD0530)]	0.549	0.544	0.0465	0.00941	-0.0204	-0.381	-0.139	-0.146	-0.173	-0.33	-0.108	-0.164	-0.326	-0.893	-0.52	-0.418	-0.423	-0.554	-0.0675	-0.00671	0.0506	0.0536	-0.174	-0.108	-0.0137	0.1	0.366	0.494	0.508	0.537	0.458	0.536
NC(=O)Nc1cc(-c2cccc(F)c2)sc1C(=O)N[C@H]1CCCNC1	0.178	0.185	0.0534	0.00627	-0.197	-0.0587	0.942	0.955	0.959	0.962	0.0596	0.0145	-0.0537	-0.23	0.0812	0.0623	0.0116	-0.14	-0.0183	0.0423	0.122	0.155	0.964	0.971	0.974	0.978	0.318	0.362	0.396	0.43	0.139	0.161
CC(C)C[C@H](NC(=O)CNC(=O)c1cc(Cl)ccc1Cl)B1OC(=O)C(CC(=O)O)(CC(=O)O)O1	0.698	0.645	0.0922	0.0916	0.0981	-0.0316	0.985	0.984	0.984	0.984	-0.0185	0.0392	-0.0726	-0.362	0.319	0.4	0.359	0.21	0.0116	0.0804	0.149	0.155	0.984	0.985	0.986	0.988	0.542	0.596	0.606	0.609	0.64	0.701
CN(NC(=O)CC(=O)NN(C)C(=S)c1ccccc1)C(=S)c1ccccc1 [Elesclomol]	0.987	0.988	0.796	0.791	0.818	0.825	0.982	0.982	0.983	0.984	0.97	0.964	0.963	0.964	0.976	0.976	0.975	0.974	0.854	0.88	0.914	0.935	0.983	0.982	0.984	0.987	0.972	0.968	0.972	0.974	0.987	0.988
